# Laboratory results taken from PubChem BioAssay (NCI).
# About 79,000 compounds went through this panel and 15% of them were active in at least one assay; those are over-represented in the sample as a whole. A number with no mark means an inactive call. The source made the active and inactive calls. No stated cut-off is given here; in the data, active means growth inhibition above about 70%; inactive means the rest.
# Tests used:
# [1] = NCI Yeast Anticancer Drug Screen. Data for the rad50 strain (AID 155);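 further: 0% = growth of vehicle-only cultures of the same strain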; details: S. cerevisiae rad50 strain growth inhibition, active compounds read high
# Method in brief: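 DNA repair mutant yeast, compound exposure, growth read-out; inhibition is taken relative to vehicle.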
# [2] = NCI Yeast Anticancer Drug Screen. Data for the mec2-1 strain (AID 157); details: S. cerevisiae mec2-1 strain, active compounds read high
# Method in brief: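 Cells of the genetically defined mec2-1 yeast strain are incubated with test compound. Inhibition of growth is calculated against vehicle-treated controls.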
# [3] = NCI Yeast Anticancer Drug Screen. Data for the sgs1 mgt1 strain (AID 161);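 further: 0% = growth of cultures given vehicle only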; details: S. cerevisiae sgs1 mgt1 strain, active compounds read high
# Method in brief: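 Test agents were incubated with a DNA-repair-mutant yeast strain. Growth was then read and compared against vehicle-treated controls.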
# [4] = NCI Yeast Anticancer Drug Screen. Data for the cln2 rad14 strain (AID 165);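 further: 0% = growth equal to vehicle treated cultures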; details: S. cerevisiae cln2 rad14 strain, active compounds read high
# Method in brief: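 The screen exposed genetically defined yeast (cln2 rad14) to test compounds and scored growth inhibition relative to vehicle-treated controls.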
# [5] = NCI Yeast Anticancer Drug Screen. Data for the bub3 strain (AID 167); details: S. cerevisiae bub3 mutant strain, active compounds read high
# Method in brief: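 In this screen, a yeast mutant lacking normal mitotic checkpoint function is challenged with compound. Relative growth versus vehicle gives the inhibition value.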
# [6] = NCI Yeast Anticancer Drug Screen. Data for the mlh1 rad18 strain (AID 175); details: S. cerevisiae mlh1 rad18 strain growth inhibition, active compounds read high
# Method in brief: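 Compound-treated yeast growth, normalised to vehicle controls. Strain bears defined DNA repair mutations.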
# [7] = at 5.0 µM (retest, dose inferred, filed as 0.5)
# [8] = at 50.0 µM (retest, dose inferred, filed as 5.0)
Compound,"growth inhibition [1, 7]","growth inhibition [1, 8]",growth inhibition ([1]; at 50.0 µM),"growth inhibition [2, 7]","growth inhibition [2, 8]",growth inhibition ([2]; at 50.0 µM),"growth inhibition [3, 7]","growth inhibition [3, 8]",growth inhibition ([3]; at 50.0 µM),"growth inhibition [4, 7]","growth inhibition [4, 8]",growth inhibition ([4]; at 50.0 µM),"growth inhibition [5, 7]","growth inhibition [5, 8]",growth inhibition ([5]; at 50.0 µM),"growth inhibition [6, 7]","growth inhibition [6, 8]",growth inhibition ([6]; at 50.0 µM)
OB1c2ccccc2CCc2ccccc21,-4%,99% (active),99.3% (active),-7%,99% (active),99.5% (active),-4%,99% (active),99.5% (active),-13%,98% (active),96.6% (active),-25%,99% (active),99.2% (active),-2%,99% (active),99% (active)
CCN(CC)c1cc(Nc2c3ccc(Cl)cc3nc3cc(Cl)ccc23)ccc1O,1%,4%,34.5%,-39%,-3%,-11.2%,-3%,-4%,-4.35%,-6%,-3%,71.7% (active),-5%,-10%,0.75%,0%,-2%,-0.95%
OCc1cc2c([nH]c3ccccc32)c(C(O)CO)n1 (centres undefined),-2%,-6%,92.9% (active),0%,-3%,94.5% (active),-2%,-3%,94.5% (active),0%,-1%,92.7% (active),2%,-2%,93.3% (active),1%,-4%,-68.3%
Nc1ccc2[nH]c3ccccc3c2c1,-4%,6%,92.3% (active),0%,1%,-17.6%,-9%,0%,40.2%,-5%,3%,-38%,-1%,18%,25.2%,0%,29%,16.8%
CCCCCC(CN(C)C)C(O)/C=C\c1ccccc1 (centres undefined),0%,-8%,74.7% (active),-1%,-4%,48.6%,-10%,-22%,72.1% (active),-1%,-6%,4.9%,-2%,-10%,1.6%,8%,-9%,68.5%
COc1ccc(C2N(Cc3ccc(Cl)cc3)CCN2Cc2ccc(Cl)cc2)cc1,9%,70% (active),46.6%,9%,59%,32.2%,37%,89% (active),71.2% (active),21%,53%,69.2%,34%,91% (active),25.9%,25%,72% (active),50.5%
ON(C(=Nc1ccc(Cl)cc1)c1ccccc1)c1ccccc1,-10%,98% (active),98% (active),7%,99% (active),99.2% (active),-5%,99% (active),99% (active),-11%,98% (active),99.2% (active),7%,98% (active),98.8% (active),9%,99% (active),99% (active)
ClC(Cl)(Cl)C(c1ccccc1)c1ccccc1,3%,30%,76.8% (active),0%,12%,38.5%,3%,42%,71.1% (active),4%,-3%,-17.2%,-5%,5%,16.4%,16%,15%,73.8% (active)
CN(C)c1cc(N(C)C)c2cc(-c3ccccc3)sc2n1,11%,98% (active),75.7% (active),3%,99% (active),17.2%,5%,95% (active),94.6% (active),-11%,82% (active),7.65%,-5%,93% (active),64%,1%,94% (active),63%
CCOC(=O)c1cnc2ccc(C3CCCCC3)cc2c1Nc1ccc2c(c1)OCO2,-15%,91% (active),11.1%,-4%,95% (active),-8.35%,-23%,96% (active),5.15%,-9%,92% (active),-12.8%,3%,93% (active),-7.25%,-3%,93% (active),25.4%
C=CC(=O)NC(C)C,1%,6%,74.7% (active),0%,2%,-3.7%,1%,4%,19.4%,-1%,1%,16.7%,-2%,-4%,5.8%,0%,9%,40.3%
CCn1c2ccccc2c2ccc(N=Nc3ccc(N(C)C)cc3)cc21,34%,92% (active),77% (active),19%,94% (active),78.5% (active),6%,92% (active),79.5% (active),15%,84% (active),85.7% (active),10%,92% (active),82.3% (active),18%,93% (active),83.4% (active)
O=C(O)CC(C(=O)O)C(c1cccc2ccccc12)c1cccc2ccc3ccccc3c12 (centres undefined),6%,98% (active),98.3% (active),5%,99% (active),98.2% (active),-5%,99% (active),98.3% (active),4%,98% (active),98.7% (active),4%,99% (active),98.7% (active),7%,99% (active),97.8% (active)
CC(=O)N[C@H]1CCC2[C@@H]3CCC4=CC(=O)NCC[C@]4(C)C3CC[C@@]21C (some centres undefined),0%,89% (active),56.5%,-2%,92% (active),46.6%,-3%,58%,56.4%,-4%,78% (active),69.5%,6%,88% (active),96.2% (active),-2%,85% (active),57.5%
Cc1c(F)c(C)c(C(=O)O)c(C)c1F,26%,99% (active),99.4% (active),27%,98% (active),99.5% (active),20%,99% (active),99.5% (active),8%,99% (active),99.2% (active),11%,99% (active),99.2% (active),27%,100% (active),99.6% (active)
CCOC(=O)C(=C=C=C(c1ccccc1)c1ccccc1)C(=O)OCC,-3%,6%,33.9%,-2%,17%,23.5%,-3%,40%,78.2% (active),0%,1%,50.1%,-4%,6%,31%,-4%,6%,50.5%
C=CCCCCCCCCC(=O)ON(Cc1ccc(O)c(OC)c1)C(=O)C(F)(F)F,3%,73% (active),70.7% (active),-7%,66%,84.3% (active),-8%,67%,89.2% (active),20%,61%,85.5% (active),-12%,40%,90.5% (active),7%,86% (active),85.9% (active)
CC(C)c1ccc(O)c(O)c(=O)c1 (tested in a mixture with another compound),99% (active),100% (active),99.5% (active),100% (active),100% (active),99.7% (active),99% (active),99% (active),99.5% (active),97% (active),99% (active),99.1% (active),99% (active),100% (active),99.3% (active),99% (active),99% (active),99.3% (active)
